# Most compounds without a hit are left out; they make up all but 2% or so of the library.
# Rev-erbA mod – modulators of human Rev-erb alpha DNA binding | P20393 | Rev-erbα–FITC-DNA binding, fluorescence polarization, 90 min | activity, % at 10 µM | 0.79% of 370,000 active | AID 1259318;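 active means activity above about 14%, limit read from the data; passing the limit was not always enough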;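 further: 0% = DMSO wells with 35 nM protein and 100% = DMSO wells with 750 nM protein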
# Target sequence (P20393 whole entry, looked up): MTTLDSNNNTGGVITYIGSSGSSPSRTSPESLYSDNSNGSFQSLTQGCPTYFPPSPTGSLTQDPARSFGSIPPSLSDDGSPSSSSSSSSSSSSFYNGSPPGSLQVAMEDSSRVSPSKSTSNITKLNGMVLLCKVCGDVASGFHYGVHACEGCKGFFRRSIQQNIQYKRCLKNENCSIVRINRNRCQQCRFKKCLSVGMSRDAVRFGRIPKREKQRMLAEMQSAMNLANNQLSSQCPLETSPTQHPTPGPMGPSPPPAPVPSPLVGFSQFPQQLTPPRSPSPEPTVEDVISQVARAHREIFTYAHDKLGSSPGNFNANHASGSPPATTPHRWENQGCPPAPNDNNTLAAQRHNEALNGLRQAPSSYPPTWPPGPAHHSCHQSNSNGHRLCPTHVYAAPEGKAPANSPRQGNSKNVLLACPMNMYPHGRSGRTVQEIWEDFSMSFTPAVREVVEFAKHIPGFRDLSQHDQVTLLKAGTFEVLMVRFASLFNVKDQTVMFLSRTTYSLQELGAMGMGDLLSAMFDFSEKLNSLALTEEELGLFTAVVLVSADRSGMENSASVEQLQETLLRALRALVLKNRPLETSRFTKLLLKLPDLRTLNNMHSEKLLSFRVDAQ
# VLA-4 inh – inhibition in a human VLA-4 binding assay. P13612. VLA-4 expressing cells, ligand binding flow cytometry. inhibition, % (about 7 µM as worked out from the volumes in the protocol). 0.2% of 330,000 active; in the data active means inhibition above about 50%
# ABCB6 inh MLPCN – inhibitors of human ABC transporter ABCB6 | fluorescence ratio to DMSO, % at 10 µM | AID 602162 | K562-ABCB6 porphyrin accumulation, flow cytometry, 1 h; hits give low values | 0.19% of 360,000 active;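 active means fluorescence ratio to DMSO below 75%, the collection mean minus 3 SD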;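 further: signal is porphyrin accumulated inside mitochondria; 100% equals median channel fluorescence of DMSO control wells; lower ratio means ABCB6 inhibition with less porphyrin fluorescence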
# Exocytosis inh – blocks lytic granule exocytosis; TALL-104 LAMP-1 surface exposure, flow cytometry; cells stimulated with thapsigargin and PMA; inhibition, % at 10 µM; 0.66% of 360,000 active;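 active means inhibition above about 55%, limit read from the data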
# PG9 Ab binder – binds the HIV-1 gp120 antibody PG9 | TR-FRET gp120-PG9 antibody binding | inhibition, % at 6.7 µM | 0.43% of 360,000 active; in the data active means inhibition above about 8.5%
# Granule exo CP1 – lytic granule exocytosis inhibition | shares compounds with Exocytosis inh | TALL-104 cells, LAMP-1 externalization, flow cytometry; stimulated with PMA plus thapsigargin | inhibition, % at 10 µM | 11% of 1,500 active; in the data active means inhibition above about 60%;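 further: 0% = stimulated vehicle wells and 100% = unstimulated wells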
# Rev-erbA confirm – confirmation of modulators of human Rev-erb alpha DNA binding; AID 1259319; Rev-erb alpha FITC-DNA binding, fluorescence polarization, 90 min; 61% of 3,000 active; activation, % at 25 µM; shares compounds with Rev-erbA mod;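 active means activation at or above a set limit, or at least 3 SD above the negative control mean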;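 further: 0% = 35 nM protein with DMSO and 100% = 750 nM protein high control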
# RORg DNA counter – affects RORgamma DNA binding in a Rev-erb alpha counter-screen; IC50, µM; purified RORgamma protein-FITC-DNA binding, fluorescence polarization; 8% of 910 active; AID 1259320; shares compounds with Rev-erbA mod;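 active means Compounds whose fitted half-maximal concentration for disrupting protein-DNA binding is below 10 micromolar; the record names Rev-erb in its text, so the target is in doubt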
# Starred values were filed as active, the others as inactive; i = inactive; / = no result given.
SMILES,Rev-erbA mod,VLA-4 inh,ABCB6 inh MLPCN,Exocytosis inh,PG9 Ab binder,Granule exo CP1,Rev-erbA confirm,others
COc1ccc(C)cc1NC(=O)c1sc2ncnc(N3CCN(c4ccccn4)CC3)c2c1C,37.4*,-16.6,98.0,32.2,-0.8,/,2.6,
Cc1ccc(Cn2c(=O)n(Cc3ccc(C(=O)NCC4COC4)cc3)c(=O)c3ccccc32)cc1,-0.5,/,/,/,/,/,/,
c1ccc(COc2ccc(-c3cc4nc(NCCCn5ccnc5)ccn4n3)cc2)cc1,-2.4,/,98.0,72.1*,0.8,99.1*,/,
CCN(c1ccc(F)cc1)S(=O)(=O)c1ccc2[nH]cc(C(=O)NCCCN3CCOCC3)c(=O)c2c1,1.0,11.5,98.0,-2.3,0.8,/,/,
COCCN1Cc2cccc(C(=O)NCc3ccccn3)c2C1=O,-0.1,-9.5,91.0,3.5,1.0,/,/,
CCc1cc2cc(C)ccc2nc1SCC(=O)NC1CCCC1,31.6*,2.5,95.0,91.5*,0.7,-3.7,34.6*,RORg DNA counter=>40
Clc1ccc(Oc2cnc3ccccc3n2)cc1,4.8,29.8,101.0,1.5,-0.3,/,/,
O=S(=O)(Nc1cccnc1)c1cccc(C(F)(F)F)c1,-4.2,-0.9,90.0,9.9,-3.5,/,/,
COc1ccc(Cl)cc1S(=O)(=O)N1CCN=C1C,-0.3,-18.5,85.0,-0.2,1.5,/,/,
CCOC(=O)C1=NOC(C(=O)Nc2cc(C)cc(C)c2)(C(=O)C2CC2)C1 (configuration not stated),-4.5,/,/,/,/,/,/,
O=S1(=O)N=C(N2CCCC2)c2ccccc21,3.0,-5.6,95.0,1.4,-3.3,/,/,
CCOC(=O)N1CCN(S(=O)(=O)c2ccc(C(=O)Nc3nc4ccccc4s3)cc2)CC1,33.8*,-6.7,84.0,100.1*,6.6,-10.2,21.1*,
COc1ccc(C(=O)NC(=S)NC2CCSC2=O)cc1 (configuration not stated),2.7,3.0,97.0,-1.9,0.9,/,/,
Cc1nc(N2CCN(c3ccccn3)CC2)c2c(C)c(C(=O)N3CCN(c4ccccc4F)CC3)sc2n1,12.7,-6.0,100.0,55.6*,1.0,-10.7,/,
COc1ccc(COc2ccc3ccc(=O)oc3c2)cc1,4.6,-3.8,91.0,85.8*,-0.2,-13.5,/,
CC(C)(C)[C@@H]1CCC(=O)N(CC[C@H](Sc2ccc(Br)cc2)c2ccccc2)CC1,3.6,9.3,96.0,65.4*,-1.6,-5.3,/,
CC(C)(C)C(=O)OC12CCCN(C1)/C(=C/c1cccnc1)C2 (configuration not stated),5.9,/,/,/,/,/,/,
C[C@]12CCC3c4ccc(O)cc4CCC3C1CC[C@@H]2O (some centres not stated),-0.7,/,/,/,/,/,/,
COc1ccc(OC)c(N=Cc2c(O)c3ccccc3oc2=O)c1,-3.1,-20.2,104.0,-5.2,-3.4,/,/,
CC(=O)c1cccc(NC(=S)NC(=O)c2ccc(C)cc2)c1,1.7,-4.5,98.0,-5.8,-0.1,/,/,
CCOc1ccccc1N1CCN(c2ncnc3scc(-c4ccc(OC)cc4)c23)CC1,3.2,-9.8,102.0,19.0,-1.5,/,/,
COC(=O)C1=C(C)N(C)C(=NCC2CC2)NC1CCc1ccccc1 (configuration not stated),-2.6,/,/,/,-0.4,/,/,
COc1cc(-c2nc(-c3cccc(C)c3)no2)cc(OC)c1OC,-2.2,5.8,100.0,-2.2,1.4,/,/,
CCCC[C@H](C(=O)N(C)c1ccccc1)[C@@H](O)c1ccc2ccccc2c1,-1.6,/,/,/,/,/,/,
Cc1cc2c(s1)c1cnn(Cc3cc(F)c(F)cc3F)c(=O)c1n2C,25.6*,/,/,/,/,/,9.9,
SMILES,Rev-erbA mod,VLA-4 inh,ABCB6 inh MLPCN,Exocytosis inh,PG9 Ab binder,Granule exo CP1,Rev-erbA confirm,others
C[C@H](O)[C@@H]1CN2CCc3c([nH]c4ccc(-c5ccc6c(c5)OCO6)cc34)[C@@H]2C[C@@H]1N(C)C(=O)Nc1ccc(F)cc1,7.1,/,99.0,65.4*,-1.5,0.7,/,
O=C(CSc1nnc(-c2cccs2)n1-c1cccc(Cl)c1)c1cccc2c1OCCO2,79.4*,11.8,91.0,6.7,-0.2,/,85.1*,RORg DNA counter=>40
CCOC(=O)N1CCN(C(=O)C[C@H]2C[C@@]3(C(=O)OC)C(=C[C@H](C(C)C)O[C@@H]3C3CC3)N(Cc3ccc4c(c3)OCO4)C2=O)CC1,-2.8,/,/,/,/,/,/,
O=C(O)c1ccc(/C=C2/SC(=S)N(Cc3ccccc3)C2=O)cc1,-2.1,-34.7,129.0,-6.5,0.7,/,/,
CCN=C1NC(c2ccc(F)cc2)C(C(=O)OC)=C(C)N1Cc1ccccc1C(F)(F)F (configuration not stated),-2.4,/,/,/,-0.8,/,/,
Oc1ccccc1-c1nc(NCc2ccccc2)c2ccccc2n1,97.2*,13.9,101.0,-11.3,6.0,/,76.9*,RORg DNA counter=>40
CCN(CC)CCCNc1ccc2ncn3c4ccc(O)cc4c(=O)c1c23,91.5*,/,930.0,-3.5,-19.4,/,50.4*,
CCOc1cc(N(CC)CC)ccc1/C=C(/C#N)c1nc2ccccc2[nH]1,72.5*,-180.6,252.0,2.6,-2.4,/,58.4*,RORg DNA counter=>40
CC1=C(C(=O)OCC2CCCO2)C(c2ccc(C)cc2)C2=C(CCCC2=O)N1 (configuration not stated),-6.2,3.5,89.0,1.1,0.1,/,/,
Cn1nc(C(C)(C)C)cc1NC(=O)C1(C)CCN1C(=O)c1ccccc1CCc1ccccc1 (configuration not stated),19.7*,/,96.0,97.5*,-0.9,-4.2,-1.3,
CC(=O)N1c2ccccc2S(=O)(=O)c2c1ccc1ccccc21,22.5*,/,88.0,78.8*,1.1,-13.0,-1.7,
CCOC(=O)c1sc(NC(=O)C(CC)Sc2nnc3c4ccccc4n(C(C)C)c3n2)nc1C (configuration not stated),6.4,/,93.0,-5.9,-1.4,/,/,
Cc1cc(C)c2cc(C#N)c(SCC(=O)Nc3ccc4c(c3)OCO4)nc2c1,62.4*,0.5,102.0,-1.5,4.3,/,196.3*,RORg DNA counter=>40
CC(C)(C)OC(=O)NCc1cc(F)ccc1/C=C/S(=O)(=O)NC1CCCC1,1.2,/,/,/,/,/,/,
Cc1cc(N2CCN(c3ncccn3)CC2)nc2c(C)cccc12,35.0*,2.7,101.0,71.8*,-1.8,-14.4,5.7,
CC(C(=O)N1CCc2ccccc21)N1CCN(c2cccc(C(F)(F)F)c2)CC1 (configuration not stated),-3.3,8.8,95.0,61.3*,-1.5,-12.7,/,
COc1ccc(C(=O)CSc2cc(C)nc(SCC(=O)c3ccc(C)cc3)n2)cc1,26.8*,-13.6,109.0,55.6*,-1.1,-12.2,9.7,
CC1=C(C(=O)N(C(C)C)C(C)C)CC(CC(=O)NCC2CCCCC2)C(=O)N1Cc1ccc(C(C)(C)C)cc1 (configuration not stated),3.9,/,94.0,64.1*,-0.1,-9.8,/,
O=C(Nc1cccnc1)c1cc(-c2cccnc2)nc2ccc(Br)cc12,3.1,-12.0,106.0,-1.2,5.1,/,/,

# Assay outcomes deposited in PubChem by several laboratories.
